From PubChem
ALOX12 inhib: inhibitors of human 12-lipoxygenase (ALOX12). P18054. actives 0.12% (n = 150,000). purified 12-hLO, xylenol orange hydroperoxide absorbance. Potency, µM (highest dose often 57.1 µM), without a hit: at the highest dose activity change, negative = inhibition, usual class: inhibitors; active = well fitted inhibition curve with a large enough effect; inconclusive = small, poorly fitted or top-dose-only effect; note: potency is the fitted concentration of half-maximal effect; nearly all actives have a fitted effect of over 55% in size
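Lipoxygenase turnover measured by absorbance at 573 and 405 nm after Fe-XO development. Human 12hLO 150 nM, arachidonate 40 uM, pH 7.0 Hepes buffer with detergent; 15 min compound preincubation, 30 min reaction.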
PNC inhibitor: perinucleolar compartment assembly inhibition; activity change (PNC), negative = inhibition, % at 10 µM; PC3M PTB-GFP, PNC prevalence imaging, 16 h; active compounds read low; actives 3.1% (n = 140,000); AID 2417;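 active = readout at or below -70, meaning at least 70% loss of cells showing the perinucleolar compartment, a nuclear body marking cancer cells; inconclusive = readout between -30 and a set limit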;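 note: plate controls were DMSO wells for no effect and camptothecin positive control wells for full effect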
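Read-out is percentage of cells bearing a perinucleolar compartment, from automated 20x imaging of fixed, Hoechst-stained PC3M PTB-GFP cells. Cells were seeded 4 h, then exposed 16 h to compound (23 nl of library stock) in duplicate plates.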
LMNA splice mod: changes lamin A minigene splicing in HeLa cells. HeLa LMNA splicing GFP/RFP minigene ratio, 48 h. Potency, µM (series often up to 46.1 µM), for inactives: at the highest dose ratio change, negative = inhibition, hits mostly inhibitors. actives 0.01% (n = 200,000). AID 1487; active = well fitted inhibition curve with a large enough effect in the signal ratio, with a control signal flat, not every such curve was filed as active; inconclusive = small, poorly fitted or top-dose-only effect, or effect the other way, or a change in a side signal; the % refers to the signal ratio; note: potency is the fitted concentration of half-maximal effect
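S3 HeLa stable clones carrying a lamin A-EGFP splicing minigene plus DsRed2 were seeded at 600 cells/well in Opti-MEM with 2% FBS, pin-dosed and incubated 48 h at 37°C. Acumen cytometry (488 nm) gave the GFP/RFP total-intensity ratio.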
ALDH1A1 block: inhibitors of human aldehyde dehydrogenase 1A1 | P00352 | Purified ALDH1A1, NADH fluorescence, propionaldehyde substrate | Potency, µM (titrated, usually from 75.3 µM), for the others: top-dose activity, negative = inhibition, actives largely listed as inhibitors | actives 7.3% (n = 220,000);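 note: potency is the fitted concentration of half-maximal effect; plate controls were no enzyme wells and a reference inhibitor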
Target sequence (P00352 whole entry, looked up): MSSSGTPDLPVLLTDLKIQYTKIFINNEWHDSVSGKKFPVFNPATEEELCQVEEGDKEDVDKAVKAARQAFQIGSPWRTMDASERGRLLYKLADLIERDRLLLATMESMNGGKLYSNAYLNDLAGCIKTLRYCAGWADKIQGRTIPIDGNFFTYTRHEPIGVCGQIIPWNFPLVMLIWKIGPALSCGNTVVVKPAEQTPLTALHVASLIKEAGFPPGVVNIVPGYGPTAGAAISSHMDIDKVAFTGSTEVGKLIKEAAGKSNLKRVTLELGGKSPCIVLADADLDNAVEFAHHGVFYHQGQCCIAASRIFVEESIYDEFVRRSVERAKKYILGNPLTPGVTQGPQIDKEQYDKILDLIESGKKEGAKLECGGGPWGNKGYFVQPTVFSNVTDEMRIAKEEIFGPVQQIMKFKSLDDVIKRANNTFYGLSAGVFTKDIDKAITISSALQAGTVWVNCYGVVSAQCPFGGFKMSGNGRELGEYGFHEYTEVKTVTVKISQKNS
HPGD inh: HPGD (human) dehydrogenase inhibition; actives 4.3% (n = 150,000); purified HPGD, NADH fluorescence kinetic, PGE2 substrate; Potency, µM, inactives show top-dose activity change, negative = inhibition, hits mostly inhibitors; note: potency is the fitted concentration of half-maximal effect
Target sequence (P15428 whole entry, looked up): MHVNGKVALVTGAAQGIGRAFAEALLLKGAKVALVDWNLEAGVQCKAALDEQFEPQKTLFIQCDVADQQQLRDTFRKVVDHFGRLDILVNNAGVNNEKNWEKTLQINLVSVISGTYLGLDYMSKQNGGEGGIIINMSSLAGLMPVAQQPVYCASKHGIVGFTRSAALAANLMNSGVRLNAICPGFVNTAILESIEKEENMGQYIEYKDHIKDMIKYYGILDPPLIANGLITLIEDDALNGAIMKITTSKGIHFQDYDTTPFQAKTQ
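20 nM HPGD preincubated 15 min at room temperature with compound in 50 mM Tris-HCl pH 8, 0.01% Tween 20. Started with 1 mM NAD+ and 30 uM prostaglandin E2; NADH fluorescence (360/450 nm) read 5 times over 30-s intervals, last minus first.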
An asterisk follows results filed as active; [ ] = another dose, or the depositor's remark. Sampled rows, rich in hits. Any-hit rate of the full collection: about 10%. Unless noted, calls come from the whole dose curve; as a rule, active = well fitted inhibition curve with a large enough effect (not every such curve was filed as active); inconclusive = small, poorly fitted or top-dose-only effect, or another doubt; inactive = no such curve, though single readings can be large or run the other way. Unless noted, % is set by controls: 0 for no effect and ±100 for the full control effect.

Results for CCN1CCN(C(=O)c2cnn(-c3cccc(C)c3)c2C2CCN(C(=O)OC(C)(C)C)CC2)CC1 ?
LMNA splice mod: -2.4%[46 µM]

What do the screens show for `CC1NC2(C(=O)N(Cc3ccccc3)c3ccccc32)C2C(=O)N(c3ccccc3)C(=O)C12` (stereo unspecified)?
ALOX12 inhib: 4.4%; PNC inhibitor: -20.8; LMNA splice mod: -5.0%; ALDH1A1 block: 14.1µM*; HPGD inh: -14.9%

How did CCOc1ccc(CCNC(=O)CCn2c(=O)c3cccn3c3ccc(F)cc32)cc1OCC do in these assays?
LMNA splice mod: -2.2%[46 µM]

Results for Cc1ccc(C2=NN(S(C)(=O)=O)C(c3cccs3)C2)cc1 (stereo unspecified) ?
ALOX12 inhib: -1.7%; PNC inhibitor: 72.5; LMNA splice mod: 6.1%; ALDH1A1 block: -7.6%; HPGD inh: -1.1%

What do the screens show for `Cc1ccc(NC(=O)CN2CCC(NC(=O)C3CCCCC3)CC2)c(Br)c1`?
ALOX12 inhib: 3.3%; PNC inhibitor: 1.5; LMNA splice mod: inconclusive; ALDH1A1 block: 0.7%; HPGD inh: -0.2%

How did CCOc1ccc(N2C(=O)CC(N3CCC(NC(=O)Nc4ccccc4)CC3)C2=O)cc1 (stereo unspecified) do in these assays?
ALOX12 inhib: -3.5%; PNC inhibitor: -0.2; LMNA splice mod: inconclusive; ALDH1A1 block: -5.4%; HPGD inh: inconclusive

What do the screens show for `O=C(N/N=C/c1ccccc1O)c1cccc(C(F)(F)F)c1`?
ALOX12 inhib: 0.1%; PNC inhibitor: -93.9*; LMNA splice mod: inconclusive; ALDH1A1 block: 6.2%; HPGD inh: -23.3%

How did O=C(CCc1ccccc1)NC1CC(=O)N(c2ccccc2)C1 (stereo unspecified) do in these assays?
LMNA splice mod: -1.5%[46 µM]

Results for CCOc1ccc(N2C(=O)CN(O)C=C3N=c4ccccc4=C32)cc1 ?
ALDH1A1 block: 10µM*

What do the screens show for `CCn1c(C)cc(/C=C2\NC(=O)N(Cc3ccc(Cl)cc3)C2=O)c1C`?
ALOX12 inhib: -10.3%; PNC inhibitor: inconclusive; LMNA splice mod: 7.4%; ALDH1A1 block: inconclusive; HPGD inh: -17.9%

What do the screens show for `O=C(Nc1ccccc1-c1ccccc1)C1CCC1`?
ALDH1A1 block: 3.16µM*

Results for c1ccc(-n2nnc3c(N4CCOCC4)ncnc32)cc1 ?
ALOX12 inhib: 1.3%; PNC inhibitor: -21.2; LMNA splice mod: 4.7%; ALDH1A1 block: inconclusive; HPGD inh: 28.2µM*

What do the screens show for `CCOc1ccc(C(=O)N2CCC(c3ccncc3)CC2)cc1`?
LMNA splice mod: 15.5%[46 µM]

How did CCCCc1ccc(NC(=O)C(C)CC)cc1 (stereo unspecified) do in these assays?
ALDH1A1 block: -2.2%

Results for CN1C=CC=C/C1=C1\SC(=S)N(C2CCCCC2)C1=O ?
ALOX12 inhib: -13.8%; PNC inhibitor: -7.9; LMNA splice mod: 2.0%; ALDH1A1 block: 14.1µM*; HPGD inh: -13.8%

What do the screens show for `CCCCNC(=S)NNC(=O)c1cccnc1`?
ALOX12 inhib: -0.6%; PNC inhibitor: -87.3*; LMNA splice mod: -3.5%; ALDH1A1 block: 4.9%; HPGD inh: -7.7%

What do the screens show for `COc1ccc(N/N=C(/C)c2cnnc(-c3ccccc3)n2)cc1`?
ALOX12 inhib: -1.1%; PNC inhibitor: -5.3; LMNA splice mod: -6.1%; ALDH1A1 block: 9.46µM*; HPGD inh: -0.8%

What do the screens show for `COc1ccc(NC(=O)Cn2cnc3c(nc4n3CCCCC4)c2=O)cc1Cl`?
LMNA splice mod: -1.7%[46 µM]

What do the screens show for `CC(=O)NC(NC(C)=O)c1ccc(Br)cc1`?
ALOX12 inhib: -4.8%; PNC inhibitor: 36.3; LMNA splice mod: 4.1%; ALDH1A1 block: 9.4%; HPGD inh: -7.5%

What do the screens show for `COc1ccc(C(C)=O)c(O)c1`?
ALOX12 inhib: -1.7%; ALDH1A1 block: inconclusive; HPGD inh: 17.8µM*

What do the screens show for `CN1C(=O)C2(c3ccccc31)N(c1cccc(C(F)(F)F)c1)C(=O)CS2(=O)=O` (stereo unspecified)?
LMNA splice mod: -6.4%[46 µM]

Results for COCCNC(=O)c1ccc2c(c1)ncn2-c1ccc(F)c(F)c1 ?
ALOX12 inhib: 2.4%; PNC inhibitor: 68.6; LMNA splice mod: -11.4%; ALDH1A1 block: -15.1%; HPGD inh: 2.51µM*

What do the screens show for `CC1Cc2ccccc2N1CC(=O)NC(=O)NCc1ccco1` (stereo unspecified)?
ALOX12 inhib: -9.4%; PNC inhibitor: -122.4*; LMNA splice mod: inconclusive; ALDH1A1 block: inconclusive; HPGD inh: -12.4%

What do the screens show for `Nc1nonc1C(=O)N/N=C/c1ccc(-c2ccc(Cl)c(C(=O)O)c2)o1`?
LMNA splice mod: -12.3%[46 µM]; ALDH1A1 block: 3.98µM*

What do the screens show for `CCN(CC)S(=O)(=O)c1ccc(Cl)c(NC(C)=O)c1`?
LMNA splice mod: 14.3%[46 µM]; ALDH1A1 block: inconclusive

How did O=C(OCc1ccco1)c1ccc2c(c1)N(Cc1ccc([N+](=O)[O-])cc1)C(=O)c1ccccc1S2 do in these assays?
LMNA splice mod: 7.6%[46 µM]

What do the screens show for `CC(C)(C)NC(=O)CSc1nsc(SCC(=O)NC(C)(C)C)c1C#N`?
ALOX12 inhib: -3.9%; PNC inhibitor: 24.9; LMNA splice mod: inconclusive; ALDH1A1 block: 5.8%; HPGD inh: -12.9%

How did CCOc1ccc(NCC(=O)Nc2ccc(Cl)cc2C)cc1 do in these assays?
ALOX12 inhib: -6.9%; PNC inhibitor: -27.0; LMNA splice mod: -2.2%; ALDH1A1 block: 3.55µM*; HPGD inh: -4.9%

Results for Cc1cccc(N2CCN(C(=O)c3ccc(CNc4c(N5CCC(C)CC5)c(=O)c4=O)cc3)CC2C)c1 (stereo unspecified) ?
ALDH1A1 block: -1.9%

What do the screens show for `COCCn1c(=O)c2cc3c(=O)n(CCOC)c(=O)c3cc2c1=O`?
ALOX12 inhib: 2.5%; PNC inhibitor: -25.6; LMNA splice mod: 0.1%; ALDH1A1 block: 17.8µM*; HPGD inh: -6.4%

What do the screens show for `O=C(Cn1ncc(Cl)c(Cl)c1=O)N1CCN(S(=O)(=O)c2ccc3ccccc3c2)CC1`?
ALOX12 inhib: 1.7%; PNC inhibitor: -16.0; LMNA splice mod: inconclusive; ALDH1A1 block: 20µM*

Results for CC(=O)N[C@@H]1CONC1=O ?
ALOX12 inhib: 5.1%[11.4 µM]; ALDH1A1 block: -1.0%[13.5 µM]; HPGD inh: -2.0%
